# Laboratory results: PubChem BioAssay (NCATS)
# A number with no mark means an inactive call. Records with an inconclusive call do not appear. Activity calls are given as the source filed them. Calls follow the shape of the dose curve; as a rule, active = well fitted curve in the direction sought with a large enough effect; inconclusive = small, poorly fitted or top-dose-only effect, or another doubt; inactive = no such curve, though single readings can be large; an effect the other way counts as inactive or inconclusive.
# Molecular target: Cytochrome P450 3A4 (Homo sapiens) (UniProt P08684)
# Experiment: qHTS Assay for Inhibitors and Substrates of Cytochrome P450 3A4 (AID 884); also: nearly all actives have a fitted effect of over 50% in size; also: potency is read from the fitted curve at half-maximal effect; as to activity change, negative = inhibition: % is scaled to controls: 0 for no effect and ±100 for the full control effect
# Details: recombinant CYP3A4, Luciferin-PPXE luminescence; series mostly up to 57.1 µM; activity change, negative = inhibition: at the top concentration
# Summary of the method: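 Luminescent readout of luciferin produced by CYP3A4 (20 nM) dealkylation of Luciferin-PPXE, 25 uM (its KM). NADPH-driven reaction ran 60 min at RT after 10 min compound preincubation; data scaled to 57 uM ketoconazole as 100% inhibition.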
# Cytochrome P450 3A4 (Homo sapiens), sequence (P08684 whole entry, looked up): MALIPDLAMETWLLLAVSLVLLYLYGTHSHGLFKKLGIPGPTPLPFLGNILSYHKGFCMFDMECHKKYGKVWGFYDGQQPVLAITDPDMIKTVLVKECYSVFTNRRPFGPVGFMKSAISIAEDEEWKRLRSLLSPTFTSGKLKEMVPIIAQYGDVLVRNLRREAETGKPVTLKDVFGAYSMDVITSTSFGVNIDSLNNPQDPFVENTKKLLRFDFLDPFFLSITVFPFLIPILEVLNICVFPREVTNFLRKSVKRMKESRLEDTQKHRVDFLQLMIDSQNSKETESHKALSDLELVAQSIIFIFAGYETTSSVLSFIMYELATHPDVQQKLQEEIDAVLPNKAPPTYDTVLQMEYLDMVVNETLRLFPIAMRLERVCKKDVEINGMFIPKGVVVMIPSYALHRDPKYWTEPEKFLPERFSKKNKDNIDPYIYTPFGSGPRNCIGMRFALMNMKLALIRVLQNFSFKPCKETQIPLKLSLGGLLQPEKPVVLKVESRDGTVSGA
SMILES,Potency,"activity change, negative = inhibition"
COc1ccccc1CC(Cc1nc2ccccc2[nH]1)c1nc2ccccc2[nH]1 (configuration not stated),1.58 µM (active),
CC(C)=CCC/C(C)=C/COc1c2occc2cc2ccc(=O)oc12,1.26 µM (active),
O=c1c(O)c(-c2ccc(O)c(O)c2)oc2c(OC[C@@H]3O[C@@H](O)[C@@H](O)[C@H](O)[C@H]3O)c(O)cc(O)c12,,-17%
CNC(=O)Oc1ccc2c(c1)C1(C)CCN(C)C1N2C (configuration not stated),,-11.8%
COc1ccc(C(=O)C2C3C4COC(O4)C(=O)C3C3C=Cc4ccccc4N32)c(OC)c1 (configuration not stated),31.6 µM (active),
O=c1cc(-c2ccccc2)oc2cc(O[C@@H]3O[C@H](CO)[C@@H](O)[C@H](O)[C@H]3O)c(O)c(O)c12,,-13.6%
CC(=O)Nc1ccc(-c2nc3ccc(Cl)cc3[nH]2)cc1,,11.8%
COc1ccc2c(c1OC)C(Cc1ccccc1)N1CCc3cc4c(cc3C1C2)OCO4 (configuration not stated),1 µM (active),
Cc1cccc(-c2cc(=O)c3cc(C)ccc3o2)c1,3.98 µM (active),
C=C(CO)C1Cc2c(ccc3c(=O)c4c(oc23)COc2cc(OC)c(OC)cc2-4)O1 (configuration not stated),,-11.9%
CC1(C)CC[C@]2(C(=O)O)CC[C@]3(C)C(=CCC4[C@@]5(C)CC[C@H](O)C(C)(C)[C@@H]5CC[C@]43C)C2C1 (some centres not stated),,-15.8%
CC(=O)OCC1OC(Oc2cc(OC(C)=O)c3c(=O)cc(-c4ccc(OC(C)=O)c(OC(C)=O)c4)oc3c2)C(OC(C)=O)C(OC(C)=O)C1OC(C)=O (configuration not stated),3.98 µM (active),
OC1CCC2Cc3ccccc3N=C12 (configuration not stated),,-21.8%
O=C(Cc1ccc(Cl)cc1)c1c(O)cc(O)cc1O,5.01 µM (active),

# Molecular target: Cytochrome P450 3A4 (Homo sapiens) (UniProt P08684)
# Experiment: qHTS Assay for Activators of Cytochrome P450 3A4 (AID 885); also: nearly all actives have a fitted effect of over 65% in size
# Details: recombinant CYP3A4, Luciferin-PPXE luminescence, 60 min; series mostly up to 57.1 µM; activity change, positive = activation: at the top concentration
# Summary of the method: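 Luminescent readout of luciferin formed from 25 uM Luciferin-PPXE (KM level) by 20 nM CYP3A4 in 200 mM KPO4, with 60 min NADPH-driven reaction at room temperature after 10 min compound exposure. Ketoconazole (57 uM) defined 100% inhibition.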
row,SMILES,"activity change, positive = activation"
1,C=C1C(=O)O[C@@H]2C3OC3(C)CC/C=C(\C)CC[C@@H]12 (some centres not stated),-42.9%
2,COc1ccccc1CC(Cc1nc2ccccc2[nH]1)c1nc2ccccc2[nH]1 (configuration not stated),-110%
3,C[C@H]1[C@H](C)CC[C@]2(C(=O)O)CC[C@]3(C)C(=CCC4[C@@]5(C)C[C@@H](O)[C@H](O)[C@@](C)(CO)[C@@H]5CC[C@]43C)[C@H]12 (some centres not stated),-54.6%
4,CC1(C)CC[C@]2(C(=O)O)CC[C@]3(C)C(=CCC4[C@@]5(C)CC[C@H](O)C(C)(C)C5[C@H](O)C[C@]43C)C2C1 (some centres not stated),-40.6%
5,CC(C)=CCC/C(C)=C/COc1c2occc2cc2ccc(=O)oc12,-108%
6,Cc1cc(=O)cc2oc3cc(N)c(-c4c(C)cc(O)cc4O)c(C)c3nc1-2,-68.2%
7,COc1ccc(C(=O)C2C3C4COC(O4)C(=O)C3C3C=Cc4ccccc4N32)c(OC)c1 (configuration not stated),-68.2%
8,COc1ccc2c(c1OC)C(Cc1ccccc1)N1CCc3cc4c(cc3C1C2)OCO4 (configuration not stated),-73.4%
9,Cc1cccc(-c2cc(=O)c3cc(C)ccc3o2)c1,-83.8%
10,COc1ccc(-c2coc3ccc(OC4OC(COC(C)=O)C(OC(C)=O)C(OC(C)=O)C4OC(C)=O)cc3c2=O)cc1 (configuration not stated),-57.5%
11,CC(=O)OCC1OC(Oc2cc(OC(C)=O)c3c(=O)cc(-c4ccc(OC(C)=O)c(OC(C)=O)c4)oc3c2)C(OC(C)=O)C(OC(C)=O)C1OC(C)=O (configuration not stated),-61.4%
12,O=C(O)[C@H]1[C@H]2C[C@H]3c4[nH]c5ccccc5c4CCN3C[C@@H]2CC[C@@H]1O,-32.9%
13,O=C(Cc1ccc(Cl)cc1)c1c(O)cc(O)cc1O,-81.5%

# Molecular target: DNA dC->dU-editing enzyme APOBEC-3G (Homo sapiens) (UniProt Q9HC16)
# Experiment: qHTS for inhibitors of Vif-A3G interactions: Validation (AID 588379); also: 0% is about no effect
# Details: Vif-A3G protein interaction assay; series mostly up to 46.1 µM; activity change, negative = inhibition: at the top concentration
# Summary of the method: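 Yellow fluorescence (Ex 488, Em 500-530) of Vif-coexpressing HeLa A3G-eYFP cells, scanned by Acumen cytometer, reports blocked A3G degradation. Cells plated at 700/well overnight at 37 deg C before compound addition, then a further overnight compound incubation at 37 deg C.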
# DNA dC->dU-editing enzyme APOBEC-3G (Homo sapiens), sequence (Q9HC16 whole entry, looked up): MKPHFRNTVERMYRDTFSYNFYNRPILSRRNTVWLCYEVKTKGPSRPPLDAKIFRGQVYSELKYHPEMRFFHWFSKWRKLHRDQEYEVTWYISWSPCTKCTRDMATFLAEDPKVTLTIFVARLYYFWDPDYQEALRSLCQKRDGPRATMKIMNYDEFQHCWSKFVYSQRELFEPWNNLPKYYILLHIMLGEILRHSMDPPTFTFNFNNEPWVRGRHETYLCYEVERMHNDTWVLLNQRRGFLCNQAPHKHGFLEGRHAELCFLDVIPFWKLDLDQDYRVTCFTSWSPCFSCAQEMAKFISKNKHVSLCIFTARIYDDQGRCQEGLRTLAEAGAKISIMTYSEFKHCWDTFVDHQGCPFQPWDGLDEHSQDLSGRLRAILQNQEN
row,SMILES,"activity change, negative = inhibition"
1,C=C1C(=O)O[C@@H]2C3OC3(C)CC/C=C(\C)CC[C@@H]12 (some centres not stated),-3.05%
2,COc1ccccc1CC(Cc1nc2ccccc2[nH]1)c1nc2ccccc2[nH]1 (configuration not stated),0.234%
3,CC1=CC(=O)C2=C(C)CCC3C(C)C(=O)OC3C12 (configuration not stated),3.91%
4,C[C@H]1[C@H](C)CC[C@]2(C(=O)O)CC[C@]3(C)C(=CCC4[C@@]5(C)C[C@@H](O)[C@H](O)[C@@](C)(CO)[C@@H]5CC[C@]43C)[C@H]12 (some centres not stated),3.9%
5,CC1(C)CC[C@]2(C(=O)O)CC[C@]3(C)C(=CCC4[C@@]5(C)CC[C@H](O)C(C)(C)C5[C@H](O)C[C@]43C)C2C1 (some centres not stated),1.45%
6,CC(C)=CCC/C(C)=C/COc1c2occc2cc2ccc(=O)oc12,1.81%
7,O=c1c(O)c(-c2ccc(O)c(O)c2)oc2c(OC[C@@H]3O[C@@H](O)[C@@H](O)[C@H](O)[C@H]3O)c(O)cc(O)c12,6.22%
8,CNC(=O)Oc1ccc2c(c1)C1(C)CCN(C)C1N2C (configuration not stated),-6.65%
9,Cc1cc(=O)cc2oc3cc(N)c(-c4c(C)cc(O)cc4O)c(C)c3nc1-2,3.15%
10,CC1(C)S[C@H]2[C@@H](NC(=O)C(N)c3ccccc3)C(=O)N2[C@H]1C(=O)O (some centres not stated),3.11%
11,COc1ccc(C(=O)C2C3C4COC(O4)C(=O)C3C3C=Cc4ccccc4N32)c(OC)c1 (configuration not stated),-0.417%
12,O=c1cc(-c2ccccc2)oc2cc(O[C@@H]3O[C@H](CO)[C@@H](O)[C@H](O)[C@H]3O)c(O)c(O)c12,-5.36%
13,CC(=O)Nc1ccc(-c2nc3ccc(Cl)cc3[nH]2)cc1,-3.26%
14,COc1ccc2c(c1OC)C(Cc1ccccc1)N1CCc3cc4c(cc3C1C2)OCO4 (configuration not stated),-5.73%
15,Cc1cccc(-c2cc(=O)c3cc(C)ccc3o2)c1,-3.81%
16,CC12CCC3c4ccc(O)cc4CCC3C1CCC2=O (configuration not stated),-1.87%
17,COc1ccc(-c2coc3ccc(OC4OC(COC(C)=O)C(OC(C)=O)C(OC(C)=O)C4OC(C)=O)cc3c2=O)cc1 (configuration not stated),-3.07%
18,C=C(CO)C1Cc2c(ccc3c(=O)c4c(oc23)COc2cc(OC)c(OC)cc2-4)O1 (configuration not stated),3.3%
19,CC1(C)CC[C@]2(C(=O)O)CC[C@]3(C)C(=CCC4[C@@]5(C)CC[C@H](O)C(C)(C)[C@@H]5CC[C@]43C)C2C1 (some centres not stated),0.0917%
20,CC(=O)OCC1OC(Oc2cc(OC(C)=O)c3c(=O)cc(-c4ccc(OC(C)=O)c(OC(C)=O)c4)oc3c2)C(OC(C)=O)C(OC(C)=O)C1OC(C)=O (configuration not stated),-5.24%
21,OC1CCC2Cc3ccccc3N=C12 (configuration not stated),-5.86%
22,CC(C)c1ccc2c(c1)CC[C@@H]1[C@@](C)(CN)CCC[C@]21C,-1.29%
23,C=C(CO)C1Cc2c(ccc3c2OC2COc4cc(OC)c(OC)cc4C2C3=O)O1 (configuration not stated),-4.87%
24,O=C(O)[C@H]1[C@H]2C[C@H]3c4[nH]c5ccccc5c4CCN3C[C@@H]2CC[C@@H]1O,-3.91%
25,O=C(Cc1ccc(Cl)cc1)c1c(O)cc(O)cc1O,3.23%
